The target in experiment [1] is Serine/threonine-protein kinase 26 (Homo sapiens) (UniProt Q9P289). Particulars: at 1 µM.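 Note: mean inhibition of MST4 kinase activity, reported from the GSK PKIS inhibitor-set screening panel.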
Experiment [2] has as its target Serine/threonine-protein kinase PAK 1 (Homo sapiens) (UniProt Q13153). Particulars: at 0.1 µM.
Experiment [3] has the same target. Particulars: at 1 µM.
Experiment [4] concerns the target Serine/threonine-protein kinase PAK 2 (Homo sapiens) (UniProt Q13177). The conditions noted are these: at 0.1 µM.
The target is the same in experiment [5]. The conditions noted are these: at 1 µM.
The target of experiment [6] is Serine/threonine-protein kinase PAK 3 (Homo sapiens) (UniProt O75914). The conditions noted are these: at 0.1 µM.
Experiment [7] has the same target. The conditions noted are these: at 1 µM.
Experiment [8] deals with Serine/threonine-protein kinase PAK 5 (Homo sapiens) (UniProt Q9P286). The conditions noted are these: at 0.1 µM.
Experiment [9] has the same target. The conditions noted are these: at 1 µM.
The target in experiment [10] is Serine/threonine-protein kinase PAK 6 (Homo sapiens) (UniProt Q9NQU5). Particulars: at 0.1 µM.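 Note: mean PAK6 inhibition reported from the GSK PKIS screen.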

The inhibition is the relative decrease from the control value, in per cent.

The structures appear in SMILES notation.

Chain of Serine/threonine-protein kinase PAK 6 (Homo sapiens) (Q9NQU5 whole entry, looked up): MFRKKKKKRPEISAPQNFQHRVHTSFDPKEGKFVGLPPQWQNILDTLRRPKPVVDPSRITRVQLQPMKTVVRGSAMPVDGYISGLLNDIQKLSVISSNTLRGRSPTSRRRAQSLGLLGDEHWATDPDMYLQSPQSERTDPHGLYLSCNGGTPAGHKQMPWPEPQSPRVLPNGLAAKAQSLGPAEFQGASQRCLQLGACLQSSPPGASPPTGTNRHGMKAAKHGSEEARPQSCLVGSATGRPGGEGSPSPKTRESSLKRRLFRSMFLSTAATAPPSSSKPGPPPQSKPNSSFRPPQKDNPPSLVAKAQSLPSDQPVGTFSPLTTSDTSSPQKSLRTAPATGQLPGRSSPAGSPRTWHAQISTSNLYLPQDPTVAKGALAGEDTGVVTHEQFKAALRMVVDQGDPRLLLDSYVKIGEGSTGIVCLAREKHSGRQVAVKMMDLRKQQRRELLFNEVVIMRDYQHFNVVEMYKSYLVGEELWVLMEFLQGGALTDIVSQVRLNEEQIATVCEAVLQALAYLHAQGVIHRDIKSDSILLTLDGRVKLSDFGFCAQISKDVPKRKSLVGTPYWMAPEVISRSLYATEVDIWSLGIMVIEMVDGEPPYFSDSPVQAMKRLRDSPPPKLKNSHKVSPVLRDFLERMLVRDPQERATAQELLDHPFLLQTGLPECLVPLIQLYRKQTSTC
Chain of Serine/threonine-protein kinase PAK 1 (Homo sapiens) (Q13153 whole entry): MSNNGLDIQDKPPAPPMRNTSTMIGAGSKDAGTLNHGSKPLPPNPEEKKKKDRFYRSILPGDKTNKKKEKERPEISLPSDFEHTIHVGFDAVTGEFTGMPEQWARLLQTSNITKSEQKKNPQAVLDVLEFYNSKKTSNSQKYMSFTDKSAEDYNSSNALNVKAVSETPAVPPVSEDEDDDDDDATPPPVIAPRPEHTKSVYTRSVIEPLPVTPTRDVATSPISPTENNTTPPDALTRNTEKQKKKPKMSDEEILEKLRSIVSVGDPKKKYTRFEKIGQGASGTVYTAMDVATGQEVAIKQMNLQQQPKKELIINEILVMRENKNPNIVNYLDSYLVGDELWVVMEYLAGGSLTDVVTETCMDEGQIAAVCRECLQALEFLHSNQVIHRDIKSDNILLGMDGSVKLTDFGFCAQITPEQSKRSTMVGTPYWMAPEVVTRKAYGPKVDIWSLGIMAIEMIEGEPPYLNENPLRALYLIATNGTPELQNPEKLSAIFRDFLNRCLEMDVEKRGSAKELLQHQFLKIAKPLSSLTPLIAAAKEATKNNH
Chain of Serine/threonine-protein kinase PAK 3 (Homo sapiens) (O75914 whole entry, looked up): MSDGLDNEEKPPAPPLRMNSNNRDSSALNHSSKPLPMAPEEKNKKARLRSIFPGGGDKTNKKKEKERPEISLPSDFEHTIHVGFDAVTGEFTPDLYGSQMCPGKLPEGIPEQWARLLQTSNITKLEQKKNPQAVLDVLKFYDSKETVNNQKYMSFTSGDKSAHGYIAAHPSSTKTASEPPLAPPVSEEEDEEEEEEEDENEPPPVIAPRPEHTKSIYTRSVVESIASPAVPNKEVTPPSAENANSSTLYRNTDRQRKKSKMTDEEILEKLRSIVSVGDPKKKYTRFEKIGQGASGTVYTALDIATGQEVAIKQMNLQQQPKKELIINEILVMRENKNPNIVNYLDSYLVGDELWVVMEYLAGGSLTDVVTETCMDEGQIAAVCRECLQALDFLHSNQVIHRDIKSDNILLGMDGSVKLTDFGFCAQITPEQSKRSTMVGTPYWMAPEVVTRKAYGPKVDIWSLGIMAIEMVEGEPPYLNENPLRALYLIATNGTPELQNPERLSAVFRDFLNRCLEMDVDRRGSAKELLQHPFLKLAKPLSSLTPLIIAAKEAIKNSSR
Chain of Serine/threonine-protein kinase PAK 5 (Homo sapiens) (Q9P286 whole entry, looked up): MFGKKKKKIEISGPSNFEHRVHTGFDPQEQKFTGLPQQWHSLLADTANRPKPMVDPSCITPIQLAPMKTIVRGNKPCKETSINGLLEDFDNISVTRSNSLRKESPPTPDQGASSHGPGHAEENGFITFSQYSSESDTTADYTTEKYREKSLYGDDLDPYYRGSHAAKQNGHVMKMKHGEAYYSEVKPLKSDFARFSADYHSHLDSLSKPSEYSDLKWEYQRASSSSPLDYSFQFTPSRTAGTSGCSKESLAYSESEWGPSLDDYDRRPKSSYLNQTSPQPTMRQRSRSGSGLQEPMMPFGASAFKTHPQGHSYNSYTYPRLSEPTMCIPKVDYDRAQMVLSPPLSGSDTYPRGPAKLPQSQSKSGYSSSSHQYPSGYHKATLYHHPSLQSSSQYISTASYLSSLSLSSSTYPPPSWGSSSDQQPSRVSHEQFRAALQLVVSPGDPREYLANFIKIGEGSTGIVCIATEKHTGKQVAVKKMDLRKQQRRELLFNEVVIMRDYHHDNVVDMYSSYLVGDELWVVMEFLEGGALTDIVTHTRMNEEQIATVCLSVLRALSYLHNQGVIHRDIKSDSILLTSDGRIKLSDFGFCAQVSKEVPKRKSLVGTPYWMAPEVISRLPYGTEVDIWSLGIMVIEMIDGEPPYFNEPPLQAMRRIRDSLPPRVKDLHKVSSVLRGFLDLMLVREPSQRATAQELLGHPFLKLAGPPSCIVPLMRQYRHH
Chain of Serine/threonine-protein kinase 26 (Homo sapiens) (Q9P289 2-416 limits assumed): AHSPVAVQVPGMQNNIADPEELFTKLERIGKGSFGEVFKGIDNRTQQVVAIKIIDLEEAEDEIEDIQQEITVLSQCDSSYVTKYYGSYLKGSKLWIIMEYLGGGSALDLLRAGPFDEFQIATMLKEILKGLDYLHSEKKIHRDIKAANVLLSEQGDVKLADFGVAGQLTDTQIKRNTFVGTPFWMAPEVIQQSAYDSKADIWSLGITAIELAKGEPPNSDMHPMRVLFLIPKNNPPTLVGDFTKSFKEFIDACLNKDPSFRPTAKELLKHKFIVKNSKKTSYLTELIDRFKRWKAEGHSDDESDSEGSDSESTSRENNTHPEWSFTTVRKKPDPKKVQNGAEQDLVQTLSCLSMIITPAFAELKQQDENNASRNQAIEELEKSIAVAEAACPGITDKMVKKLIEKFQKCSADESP
Chain of Serine/threonine-protein kinase PAK 2 (Homo sapiens) (Q13177 whole entry): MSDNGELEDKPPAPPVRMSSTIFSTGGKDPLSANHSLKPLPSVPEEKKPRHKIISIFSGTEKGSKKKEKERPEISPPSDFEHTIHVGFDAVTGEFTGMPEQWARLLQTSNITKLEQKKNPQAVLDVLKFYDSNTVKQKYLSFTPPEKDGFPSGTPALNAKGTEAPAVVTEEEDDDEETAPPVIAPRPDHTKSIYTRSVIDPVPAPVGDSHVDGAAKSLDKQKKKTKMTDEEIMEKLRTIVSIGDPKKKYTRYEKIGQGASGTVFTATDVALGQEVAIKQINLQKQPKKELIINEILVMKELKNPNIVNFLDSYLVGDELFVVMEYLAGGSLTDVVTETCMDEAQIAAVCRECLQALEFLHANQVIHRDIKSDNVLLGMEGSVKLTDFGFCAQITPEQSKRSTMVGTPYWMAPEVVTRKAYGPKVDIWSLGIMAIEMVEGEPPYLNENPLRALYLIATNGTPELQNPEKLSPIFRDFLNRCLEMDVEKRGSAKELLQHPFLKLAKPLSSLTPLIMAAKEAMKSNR

Regarding `COc1cccc(-n2ncc3c(N/N=C/c4cccc(F)c4)ncnc32)c1`, the inhibition in experiment [1] amounted to 2.84%; in [2] it was 6.15%; in experiment [3], 6.44%; in experiment [4], 0.05%; in experiment [5], 0.67%; in experiment [6], 1.51%. The inhibition in experiment [7] is 2.17%; in experiment [8], -1.62%; in experiment [9] it was -8.07%; in [10] it was 12.7%.
As for `CCCN1CCC(Oc2cc(Nc3nc(Nc4cccc(F)c4C(N)=O)c4cc[nH]c4n3)c(OC)cc2Cl)CC1`, the inhibition in experiment [1] was 2.1%; in experiment [2], -3.06%; in [3] it was 1.83%; in experiment [4] it was -1.01%; in experiment [5], -0.56%; in experiment [6], -0.46%. Also, the inhibition in [7] is -0.24%; in [8], 6.57%; in [9] it was 3.44%; in experiment [10], 2.36%.
`O=C1NC(=O)C(c2ccc(Cl)cc2)=C1Nc1ccc(Cl)c(C(=O)O)c1`: the inhibition in experiment [1] is -0.4%; in [2], -2.53%; in experiment [3], 2.15%; in experiment [4] it was -1.89%; in [5] it was -1.88%; in experiment [6] it was -3.46%. The inhibition in experiment [7] is -2.5%; in [8] it was 0.14%; in [9] it was 0.32%; in experiment [10] it was 13.1%.
In the case of `CC1=C(C(=O)Nc2ccc3[nH]ncc3c2)C(c2ccc3ccccc3c2)CC(=O)N1` (configuration not stated), the inhibition is -3.47% in [1]; 0.76% in experiment [2]; 4.95% in experiment [3]; -0.2% in [4]; 2.46% in experiment [5]; 2.14% in experiment [6]. In addition, the inhibition in experiment [7] is 0.85%; in [8], -1.65%; in experiment [9], 3.39%; in experiment [10], -2.35%.
In the case of `COc1ccccc1Nc1ncc(-c2ccccc2)o1`, the inhibition in experiment [1] came to 0.41%; in [2] it was 10.5%; in experiment [3], 12.7%; in [4] it was 1.73%; in experiment [5], 1.5%; in experiment [6], 6.21%. The figures for the inhibition in experiment [7], in experiment [8] and in experiment [9] were 6.38%, -2.83% and -2.65%, respectively.
As for `O=C1NC(=O)C(c2ccccc2Cl)=C1Nc1cccc(O)c1`, the inhibition amounted to 2.65% in [1]; 3.51% in experiment [2]; 3.76% in experiment [3]; 1.94% in experiment [4]; 1.62% in [5]; 2.51% in experiment [6]. The inhibition in [7] was 3.3%; in [8], 11.9%; in [9] it was -1.3%; in experiment [10], -0.02%.
As for `CS(=O)(=O)CCNCc1ccc(-c2ccc3ncnc(Nc4ccc(OCc5ccccc5)c(Cl)c4)c3c2)o1`, the inhibition in [1] is 0.42%; in experiment [2], -1.29%; in [3], 7.48%; in experiment [4], 0.77%; in experiment [5], -0.12%; in experiment [6] it was -0.48%. For the same compound, the inhibition was -0.08% in [7], -6.06% in experiment [8] and -8.65% in [9].
On to `O=C(Nc1n[nH]c2nc(-c3ccco3)c(Br)cc12)C1CC1`, for which the inhibition in experiment [1] was -2.34%; in [2], 4.84%; in experiment [3], 6.66%; in experiment [4], 2.69%; in [5], 3.61%; in [6], 3.75%. In addition, the inhibition was 3.54% in experiment [7], -1.27% in [8], -1.99% in experiment [9] and 0.11% in experiment [10].
Regarding `COC(=O)Nc1nc2cc(Oc3cccc(NC(=O)Nc4cc(C(F)(F)F)ccc4F)c3)ccc2[nH]1`, the inhibition was 1.92% in experiment [1]; 3.97% in experiment [2]; -1.03% in experiment [3]; -1.19% in [4]; 0.23% in experiment [5]; -1.11% in experiment [6]. In addition, the inhibition is -1.11% in experiment [7], 0.91% in experiment [8], -5.17% in [9] and 6.44% in experiment [10].
For the compound `Nc1nc(-c2ccccn2)c(-c2ccc3ncccc3n2)s1`, the inhibition in [1] is -0.98%; in experiment [2], 3.7%; in [3] it was 4.24%; in [4] it was 1.82%; in [5] it was 1.66%; in experiment [6] it was 3.03%. Besides, the inhibition was 3.63% in [7], 5.99% in [8], 4.49% in [9] and -7.45% in experiment [10].
Regarding `CCN1CCC(CC(=O)Nc2n[nH]c3nc(-c4cccs4)c(Br)cc23)CC1`, the inhibition is 12% in [1]; -4.19% in experiment [2]; -3.71% in experiment [3]; -2.22% in [4]; -2.2% in experiment [5]; -1.67% in [6]. For the same compound, the results for the inhibition in [7], in experiment [8] and in experiment [9] were -3.03%, 0.15% and 16.4%, respectively.
With `CS(=O)(=O)CCN(CC#N)Cc1ccc(-c2ccc3ncnc(Nc4ccc(OCc5cccc(F)c5)c(Cl)c4)c3c2)o1`, the inhibition in experiment [1] stood at 0.46%; in experiment [2] it was 1.88%; in experiment [3], 4.88%; in experiment [4], 0.62%; in experiment [5], 0.16%; in experiment [6], 2.04%. Besides, the inhibition in [7] is 4.29%; in experiment [8], 0.28%; in experiment [9], -0.85%; in [10], -6.8%.
With `NC(=O)c1cccc(Nc2nccc(Nc3cccc4[nH]ncc34)n2)c1`, the inhibition is 2.8% in [1]; -5.7% in [2]; -0.69% in experiment [3]; -3.16% in experiment [4]; -0.55% in experiment [5]; -3.68% in experiment [6]. Also, the inhibition in experiment [7] is -3.07%; in [8], -1.09%; in experiment [9], 13.4%; in experiment [10], 3.11%.
Turning to `COc1ccc(COc2ccc(Cc3cnc(N)nc3N)cc2OC)cc1`, the inhibition in [1] is 0.63%; in [2], 1.82%; in experiment [3] it was 5.79%; in experiment [4], 0.46%; in experiment [5], 0.32%; in experiment [6] it was 1.75%. The inhibition is 1.06% in experiment [7], 0.6% in [8], 7.84% in experiment [9] and 0.33% in [10].
Take `CCn1c(-c2nonc2N)nc2c(C#CC(C)(C)O)nc(OC[C@@H](N)c3ccccc3)cc21`: the inhibition is 14.1% in experiment [1]; -5.15% in [2]; 1.43% in experiment [3]; 3.89% in experiment [4]; 36.3% in experiment [5]; -1.93% in experiment [6]. Further, the inhibition in [7] worked out at 0.72%; in experiment [8], 87%; in experiment [9] it was 87.7%; in [10], 90.8%.
For `COc1ccc(-c2nn3ncccc3c2-c2ccnc(Nc3ccc(Cl)c(C(F)(F)F)c3)n2)cc1`, the inhibition in experiment [1] is 0.3%; in experiment [2] it was 2.46%; in experiment [3], 0.59%; in experiment [4], -0.08%; in experiment [5], 0.63%; in experiment [6], 2.32%. Further, the inhibition is 2.56% in experiment [7], 1.71% in experiment [8], -1.65% in [9] and -0.34% in experiment [10].
As to `CC1=C(C(=O)Nc2ccc3[nH]ncc3c2)C(c2ccc(F)cc2)NC(=O)N1` (configuration not stated), the inhibition in experiment [1] was -0.49%; in [2] it was 4.25%; in [3], 9.83%; in experiment [4], -0.87%; in [5], -0.03%; in experiment [6], 2.64%. In addition, the inhibition in [7] is 1.55%; in experiment [8], -0.45%; in experiment [9], 5.58%; in [10] it was 2.39%.

(Values after ChEMBL document CHEMBL1961873, “Compounds: GSK PKIS; Assays: Nanosyn kinase panel” (2012).)
